Bioassay records (PubChem)
Casp1 inh = caspase-1 (human) inhibition, allosteric or competitive. P29466. Caspase-1 enzyme, Ac-WEHD-AFC fluorogenic rate. Potency, µM (doses to about 57.5 µM), inactives show top-dose activity change, negative = inhibition, usual class: inhibitors. 75,000 compounds, 0.03% hits. AID 900;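 note: plate controls were vehicle for no effect and no substrate for full effect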
USP2a inh = USP2a (human) protease inhibition; Potency, µM (highest dose often 38.3 µM), inactives show at the top dose activity change, negative = inhibition, most hits filed as inhibitors; USP2a enzymatic assay, qHTS inhibition; O75604; 60,000 compounds, 0.1% hits; note: nearly all actives have a fitted effect of over 60% in size
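USP2 core (20nM final) preincubated 30 min RT with compound, then Ub-PLA2 20nM and NBD C6-HPC 20uM final added; buffer 20mM Tris-HCl pH 8.0, 2mM CaCl2. Fluorescence Ex 460/Em 535 read at 0 and 2.5 h; normalized to NEM.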
15-hLO-2 inh = inhibitors of human 15-lipoxygenase 2 (ALOX15B); O15296; purified 15hLO-2, xylenol orange hydroperoxide absorbance; Potency, µM (top dose mostly 57.1 µM), inactives show at the highest dose activity change, negative = inhibition, actives largely listed as inhibitors; 110,000 compounds, 0.56% hits; AID 881; note: % is set by controls: 0 for no effect and ±100 for the full control effect; nearly all actives have a fitted effect of over 60% in size
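Purified human 15hLO-2 (50 nM) preincubated 15 min with compound, then 45 uM arachidonic acid for 90 min at RT in 25 mM Hepes pH 7.5, 0.01% Triton X-100. Hydroperoxide detected by Fe-xylenol orange; 573/405 nm absorbance ratio.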
15-hLO inh = blocks human 15-lipoxygenase activity. 74,000 compounds, 1.4% hits. purified 15hLO-1, xylenol orange hydroperoxide absorbance. AID 887. P16050. Potency, µM (titrated, usually from 57.1 µM), without a hit: at the top dose activity change, negative = inhibition, hits mostly inhibitors; note: % is set by controls: 0 for no effect and ±100 for the full control effect; nearly all actives have a fitted effect of over 55% in size
Target sequence (P16050 whole entry, looked up): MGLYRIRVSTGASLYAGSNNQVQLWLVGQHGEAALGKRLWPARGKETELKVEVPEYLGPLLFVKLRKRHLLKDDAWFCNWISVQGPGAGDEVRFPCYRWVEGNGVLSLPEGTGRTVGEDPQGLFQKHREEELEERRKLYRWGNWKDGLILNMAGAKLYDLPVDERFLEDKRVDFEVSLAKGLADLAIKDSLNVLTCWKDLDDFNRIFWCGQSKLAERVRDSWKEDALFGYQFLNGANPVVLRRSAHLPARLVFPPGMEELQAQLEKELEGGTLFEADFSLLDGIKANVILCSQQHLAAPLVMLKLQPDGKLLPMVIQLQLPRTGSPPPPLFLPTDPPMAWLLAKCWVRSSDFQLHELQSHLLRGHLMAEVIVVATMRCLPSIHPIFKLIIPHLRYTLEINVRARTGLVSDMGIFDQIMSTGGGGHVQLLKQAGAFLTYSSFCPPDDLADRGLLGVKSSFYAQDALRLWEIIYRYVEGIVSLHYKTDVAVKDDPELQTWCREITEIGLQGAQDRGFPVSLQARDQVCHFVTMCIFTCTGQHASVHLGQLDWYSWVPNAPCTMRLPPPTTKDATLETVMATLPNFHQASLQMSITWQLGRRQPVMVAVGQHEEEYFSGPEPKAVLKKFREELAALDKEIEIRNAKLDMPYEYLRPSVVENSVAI
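Quantitative HTS in 25 mM Hepes pH 7.5 containing 0.01% Triton X-100: human 15hLO-1 at 40 nM, arachidonic acid at 50 uM, 6 min turnover. Product quantified via ferrous oxidation/xylenol orange, 573:405 nm absorbance ratio.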
Caspase-7 inhib = caspase-7 (human) inhibition, allosteric or competitive; 75,000 compounds, 0.02% hits; Potency, µM (highest dose often 57.5 µM), without a hit: top-dose activity change, negative = inhibition, usual class: inhibitors; recombinant caspase-7, Ac-DEVD-AFC fluorescence rate; P55210; active = well fitted inhibition curve with a large enough effect in the main read-out, with a control signal flat, not every such curve was filed as active; inconclusive = small, poorly fitted or top-dose-only effect, or a change in a side signal; note: % of control where 0% means no effect
Starred values were filed as active, the others as inactive; ? = inconclusive; . = no result shown; [ ] = another dose, or the depositor's remark. This excerpt belongs to a sample that is enriched for hits. Unless noted, calls come from the whole dose curve; as a rule, active = well fitted curve in the direction sought with a large enough effect; inconclusive = small, poorly fitted or top-dose-only effect, or another doubt; inactive = no such curve, though single readings can be large; an effect the other way counts as inactive or inconclusive. Potency is the fitted concentration of half-maximal effect.

SMILES	Casp1 inh	USP2a inh	15-hLO-2 inh	15-hLO inh	Caspase-7 inhib
CC(C)(c1cc(Br)c(O)c(Br)c1)c1cc(Br)c(O)c(Br)c1	?	.	?	2.5µM*	-10%
C[C@@H](c1ccccc1)N1C(=O)[C@@H]2[C@H]3C(=CC[C@H]2C1=O)C(=O)[C@H]1O[C@H]1[C@H]3O	-11%[11.5 µM]	.	.	-11%[11.4 µM]	-14%[11.5 µM]
CCOc1ccccc1C(=O)Nc1nccs1	1%	.	2%	7.9µM*	4%
COC(=O)[C@H](C)NC(=O)C/C=C\[C@@H](C)[C@@H](CO)OC	-1%[11.5 µM]	.	.	7%[11.4 µM]	1%[11.5 µM]
Cc1cc(C)nc(NC(=O)CSc2nn(C)c(=S)s2)n1	0%	-4%	-3%	4%	-1%
COc1cc(CNc2ccc(C)c(C)c2)cc(OC)c1OC	-1%	-1%	?	10µM*	-3%
C=CCN1C(=O)S/C(=C\c2ccc(N3CCOCC3)cc2C)C1=O	.	.	-3%	.	.
O=C(CCCCCCCCCCCCC1CCCC1)Nc1ccc(S(=O)(=O)c2ccc(NC(=O)CCCCCCCCCCCCC3CCCC3)cc2)cc1	2%	25µM*	-8%	?	0%
CCN(CC)CCCC(C)NC(=O)c1ccc(Cc2nc3ccccc3[nH]2)cc1 (stereo not drawn)	-2%	.	.	2%	2%
COc1cc(Cl)ccc1NC(=O)COc1ccccc1C(=O)N1CCN(c2ccc(O)cc2)CC1	-3%	24%	?	25µM*	-6%
Cc1noc(C)c1-c1cncnc1NCc1cccnc1	0%	-15%	-8%	?	0%
CN(Cc1ccco1)c1ncnc2ccc(-c3cccc(C#N)c3)cc12	-2%	17%	4%	-5%	-10%
Cc1ccc(Nc2ncc3c(n2)CC(c2ccco2)CC3=O)c(C)c1 (stereo not drawn)	-3%	39%	-4%	20µM*	-15%
COc1ccccc1OCC(=O)Nc1ccc(O)cc1C(=O)O	1%	-4%	2%	6%	0%
O=[N+]([O-])c1ccc2c(N=Nc3ccc4ccccc4c3O)c(O)cc(S(=O)(=O)O)c2c1	-3%[11.5 µM]	.	4µM*	3.2µM*	-9%[11.5 µM]
O=c1[nH]c2c(cc1CNCCN1CCOCC1)c(-c1cccc(F)c1)nn2-c1ccccc1	0%	13%	35%	0.032µM*	.
CC(C)(C)[C@@]1(O)CCN2C[C@@H]3c4ccccc4CCc4cccc(c43)[C@@H]2C1	5%	22%	41%	-14%	1%
COc1cc(C2CC(=O)N3CN(Cc4ccco4)CSC3=C2C#N)ccc1OCc1ccccc1 (stereo not drawn)	-7%	.	?	6.3µM*	-19%
COc1ccccc1N1CCN(S(=O)(=O)c2ccc3c4c(cccc24)C(=O)N3C)CC1	-9%	40%	7%[2.29 µM]	-6%	-9%
O=[N+]([O-])c1cccc2c(Br)[nH]nc12	3%	0%	-1%	13µM*	-2%
CCNc1ncc2nc(-c3cccc(C#N)c3)c(=O)n(CCC#N)c2n1	.	56%	3%	-9%	?
CCOC(=O)c1ccc(-n2c(=S)sc3c(=O)[nH]c(C)nc32)cc1	0%	-4%	-19%	10µM*	0%
Oc1ccc(N2CCN(C(c3cccs3)c3nnnn3CCc3ccccc3)CC2)cc1 (stereo not drawn)	-2%	26%	?	3.2µM*	-5%
OC[C@H](CCc1c[nH]c2ccccc12)c1c[nH]c2ccccc12	1%[11.5 µM]	.	7%[11.4 µM]	3.2µM*	2%[11.5 µM]
O=C(O)Cn1c(=O)oc2cc(S(=O)(=O)N3CCOCC3)ccc21	-2%	.	.	-4%	1%
SMILES	Casp1 inh	USP2a inh	15-hLO-2 inh	15-hLO inh	Caspase-7 inhib
COc1cc(CNc2cc(C)ccc2C)cc(OC)c1OC	-1%	.	1%	3%	0%
[O-][n+]1onc2c1CCc1c-2nn(-c2ccccc2Cl)[n+]1[O-]	1%	3%	-6%	-3%	1%
CCNc1cc2n(c(=O)n1)CCc1cc(OC)c(OC)cc1-2	-4%	-2%	-2%	6%	-2%
c1cncc(-c2ccc3ncnc(NC4CCNCC4)c3c2)c1	-1%	8%	4%	11%	-3%
CN(C)c1ccc(C(=C2C=CC(=[N+](C)C)C=C2)c2ccc(N(C)C)cc2)cc1	-1%	10µM*	?	-3%	-15%
O=S(=O)(O)c1ccc2c(N=Nc3cccc4ccccc34)c(O)c(S(=O)(=O)O)cc2c1	0%[11.5 µM]	.	3%[11.4 µM]	-2%[11.4 µM]	-9%[11.5 µM]
COC(=O)c1ccc2ncccc2c1	-1%	8%	-5%	7.9µM*	0%
Nc1c2c(nc3ccccc13)CCC[C@H]2O	4%	-2%	-2%	3%	1%
O=C(Nc1ccc2ncccc2c1)Nc1ccc2ncccc2c1	0%[11.5 µM]	.	4%[11.4 µM]	1%[11.4 µM]	2%[11.5 µM]
CC(C)c1cccc2nc3c(c([Si](C)(C)C)c12)Cn1c-3cccc1=O	.	.	-17%	.	?
CC1=C(SCCC#N)S/C(=C2\SC(C)=C(SCCC#N)S2)S1	-4%	5%	?	13µM*	0%
Cc1ccc(S(=O)(=O)N[C@H]2COC(=O)[C@H](C)COC(=O)C/C=C\[C@H]2C)cc1	-2%[11.5 µM]	.	.	9%[11.4 µM]	1%[11.5 µM]
O=C(NCC1CCCO1)c1sc(=S)n2c1[nH]c(=O)c1ccc(C(=O)N3CCCCC3)cc12 (stereo not drawn)	-14%	2µM*	?	?	-3%
Cc1nc2cnc(N3CCN(C)CC3)nc2n(C2CC2)c1=O	-19%	205%	29%	5%	-24%
O=C(Nc1nc(-c2ccc(Cl)s2)cs1)c1cccs1	-2%	22%	8%	25µM*	-4%
